Experimental findings from PubChem BioAssay (EPA / NIEHS) are described below.

The source made the active and inactive calls. Rule for the calls: active = hit-call score of the fitted dose curve at least 0.9, where 1 is the maximum; inactive = score below 0.9.

What all share (conditions): mRNA level, 48 h; actives raise or lower the signal
Read-out in assay [1]: Keratin 19 (KRT19), KRT19 (gene 3880)
The experiment in a line: LTEA_HepaRG_KRT19: Life Technologies and Expression Analysis (LTEA) Assay for Keratin 19 (KRT19) using HepaRG (AID 2283512). Put shortly:
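KRT19 transcript levels, measured by Fluidigm qRT-PCR against three housekeeping genes, are fitted for gain or loss of signal relative to DMSO. Human HepaRG cells receive test chemicals (top 100 uM, half-log steps, 0.5% DMSO) for 48 hours.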

Read-out in assay [2]: JUN Transcription Factor, JUN (gene 3725)
Description: LTEA_HepaRG_JUN: Life Technologies and Expression Analysis (LTEA) Assay for JUN Transcription Factor using HepaRG (AID 2283513). Put shortly: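 HepaRG, 48 h exposure, 8-pt half-log series top 100 uM, 0.5% DMSO, duplicate. JUN mRNA by qRT-PCR (Fluidigm), housekeeping-normalized (ACTB/GAPDH/POLR2A); bidirectional curve fit vs DMSO baseline.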

Read-out in assay [3]: Lipase C (LIPC), LIPC (gene 3990)
The experiment in a line: LTEA_HepaRG_LIPC: Life Technologies and Expression Analysis (LTEA) Assay for Lipase C (LIPC) using HepaRG (AID 2283514). Put shortly:
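HepaRG, 48 h exposure, 8-pt half-log series from 100 uM in 0.5% DMSO, duplicates. Readout: LIPC mRNA by Fluidigm qRT-PCR, housekeeping-normalized (ACTB/GAPDH/POLR2A). Gain or loss fitted bidirectionally against DMSO baseline.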

Read-out in assay [4]: Lipoprotein lipase (LPL), LPL (gene 4023)
The experiment in a line: LTEA_HepaRG_LPL: Life Technologies and Expression Analysis (LTEA) Assay for Lipoprotein lipase (LPL) using HepaRG (AID 2283515). Put shortly: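 HepaRG, 48 h exposure, 8-pt half-log dilutions from 100 uM, 0.5% DMSO vehicle, duplicates; qRT-PCR (Fluidigm array) of LPL mRNA vs housekeeping genes; bidirectional curve fit relative to DMSO baseline.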

Read-out in assay [5]: MicroRNA 122 (MIR122), gene 406906
Description: LTEA_HepaRG_MIR122: Life Technologies and Expression Analysis (LTEA) Assay for MicroRNA 122 (MIR122) using HepaRG (AID 2283516). Note: the transcript read is the microRNA miR-122. Put shortly:
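qRT-PCR read-out (TaqMan, Fluidigm array), normalized to three housekeeping genes; HepaRG cells dosed 48 h at 8 concentrations up to 100 uM in 0.5% DMSO, duplicate; gain or loss fitted against DMSO baseline.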

Read-out in assay [6]: matrix metalloproteinase-10 (MMP10), MMP10 (gene 4319)
Description: LTEA_HepaRG_MMP10: Life Technologies and Expression Analysis (LTEA) Assay for matrix metalloproteinase-10 (MMP10) using HepaRG (AID 2283517). Put shortly: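 Transcript levels come from Fluidigm qRT-PCR normalized to three housekeeping genes, with curves fitted bidirectionally against 0.5% DMSO. Human HepaRG cells were dosed for 48 hours at concentrations up to 100 uM.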

Read-out in the next assay: MYC, MYC (gene 4609)
The experiment in a line: LTEA_HepaRG_MYC: Life Technologies and Expression Analysis (LTEA) Assay for MYC using HepaRG (AID 2283518). Put shortly: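 HepaRG, ~100,000 cells/well, collagen I; 48 h plating; serum-free induction medium; 48 h dosing, duplicate, 100 uM top, half-log, 0.5% DMSO; total RNA → qRT-PCR MYC; gain/loss fit vs DMSO.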

Read-out in assay [7]: matrix metalloproteinase-3 (MMP3), MMP3 (gene 4314)
Description: LTEA_HepaRG_MMP3: Life Technologies and Expression Analysis (LTEA) Assay for matrix metalloproteinase-3 (MMP3) using HepaRG (AID 2283519). Put shortly:
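qRT-PCR read-out of MMP3 mRNA (normalised to three housekeeping genes) in HepaRG liver cells after 48 h chemical exposure; 8-point half-log series, top 100 uM, 0.5% DMSO vehicle. Bidirectional curve fitting against DMSO baseline.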

Read-out in assay [8]: Paternally Expressed 10 (PEG10), PEG10 (gene 23089)
The experiment in a line: LTEA_HepaRG_PEG10: Life Technologies and Expression Analysis (LTEA) Assay for Paternally Expressed 10 (PEG10) using HepaRG (AID 2283520).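 For AC50: differentiated HepaRG human liver cells in serum-free induction medium with 0.5% DMSO; PEG10 transcript by qRT-PCR normalised to ACTB GAPDH and POLR2A.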 Put shortly: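 qRT-PCR read-out: PEG10 mRNA normalised to three housekeeping genes, fitted bidirectionally against 0.5% DMSO vehicle. HepaRG cells received test chemicals for 48 h in serum-free induction medium, 8 points, top 100 uM, half-log steps.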

Read-out in assay [9]: Potassium channel subfamily K member 1 (KCNK1), KCNK1 (gene 3775)
The experiment in a line: LTEA_HepaRG_KCNK1: Life Technologies and Expression Analysis (LTEA) Assay for Potassium channel subfamily K member 1 (KCNK1) using HepaRG (AID 2283511). Put shortly: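 HepaRG, 48 h exposure, 8-pt half-log series top 100 uM, 0.5% DMSO vehicle, duplicates. Readout: KCNK1 transcript by qRT-PCR (Fluidigm array), housekeeping-normalized; bidirectional curve fit relative to DMSO baseline.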

Turning to `CN1CCC[C@H]1c1cccnc1`, the outcome in assay [1], in assay [2], in assay [3], in [4], in [5] and in assay [6] was inactive. The outcome with MYC, MYC (gene 4609) was “inactive”; in assay [7], “inactive”; in assay [8], “inactive”.
As for `CCOC(=O)CC(O)(CC(=O)OCC)C(=O)OCC`, the molecule was classed as inactive in assay [1], in [2], in [3], in assay [4], in assay [5] and in assay [6]. Besides, the outcome is “inactive” with MYC, MYC (gene 4609); “inactive” in [7]; “inactive” in [8].
With `NC(=O)N1C(=O)C(C(=O)c2cc(Cl)cs2)c2cc(F)c(Cl)cc21` (stereo unspecified), the AC50 (in general, the concentration giving half of the maximal activity seen) in [1] was 13.2 µM (active); in assay [2] it was 30.3 µM (active); in assay [3], 21.2 µM (active); in assay [4] it was 90.6 µM (active); in assay [5], 26.4 µM (active); in [6], 34.9 µM (active). The AC50 was 27 µM (active) with MYC, MYC (gene 4609); 50 µM (active) in assay [7]; 20.8 µM (active) in assay [8].
With `CCCOC(=O)c1ccc(O)cc1`, the molecule was classed as inactive in [9], in assay [1], in [3], in assay [4], in [5] and in assay [6]. Moreover, the outcome was “inactive” with MYC, MYC (gene 4609) and “inactive” in assay [7].
For `CCCCCCCCOC(=O)CCCCCCCCC(=O)OCCCCCCCC`, the call in assay [1], in assay [2], in assay [3], in assay [4], in assay [5] and in assay [6] was inactive. Further, the outcome is “inactive” in the assay with MYC, MYC (gene 4609); “inactive” in [7]; “inactive” in assay [8].
`CCCCCCCC(=O)O`: the call in [9], in assay [1], in [3], in assay [4], in assay [5] and in assay [6] was inactive. Further, the outcome in the assay with MYC, MYC (gene 4609) is “inactive”; in assay [7], “inactive”; in [8], “inactive”.
`O=C(O)Cc1cc(I)c(Oc2cc(I)c(O)c(I)c2)c(I)c1`: the AC50 in assay [9] was 53.9 µM (active); in assay [1], 0.0526 µM (active); in assay [3] it was 52.2 µM (active); in [4], 60.6 µM (active); in assay [5] it was 58.6 µM (active); in [6], 51.5 µM (active). Moreover, the AC50 is 52 µM (active) with MYC, MYC (gene 4609); 51.5 µM (active) in [7]; 0.228 µM (active) in assay [8].
With `Cc1oc(-c2ccccc2)nc1CCOc1ccc(C[C@H](Nc2ccccc2C(=O)c2ccccc2)C(=O)O)cc1`, the AC50 was 15.8 µM (active) in assay [9]; 13.2 µM (active) in assay [1]; 16.5 µM (active) in assay [2]; 25 µM (active) in assay [6]; 12.5 µM (active) with MYC, MYC (gene 4609); 50 µM (active) in assay [7]. In addition, the AC50 in assay [8] is 20.8 µM (active). Also, the result in [3], in [4] and in [5] was inactive.
Take `CCCCC(CC)COC(=O)CCCCC(=O)OCC(CC)CCCC` (stereo unspecified): the molecule was called inactive in [1], in assay [2], in assay [3], in assay [4], in [5] and in assay [6]. Moreover, the outcome in the assay with MYC, MYC (gene 4609) is “inactive”; in assay [7], “inactive”; in assay [8], “inactive”.
In the case of `CCCCCCCCCCCCc1ccccc1S(=O)(=O)O`, the result in assay [9], in assay [1] and in assay [8] was inactive. The AC50 is 72 µM (active) in assay [3]; 11.7 µM (active) in assay [4]; 80.6 µM (active) in assay [5]; 82.8 µM (active) in assay [6]; 37.8 µM (active) in the assay with MYC, MYC (gene 4609); 26.9 µM (active) in [7].
As for `CC(C)CCCCCCOC(=O)CCCCC(=O)OCCCCCCC(C)C`, the molecule was called inactive in [1], in assay [2], in [3], in [4], in assay [5] and in [6]. Further, the outcome is “inactive” in the assay with MYC, MYC (gene 4609); “inactive” in assay [7]; “inactive” in [8].
For `CN1CCN(c2ccccc2/C=C2\SCCN(c3ccc(Cl)c(Cl)c3)C2=O)CC1`, the AC50 in assay [9] is 59.5 µM (active); in [1] it was 12.4 µM (active); in [4], 84.9 µM (active); in [5], 94.1 µM (active); in assay [6] it was 93.9 µM (active); in assay [7] it was 87.1 µM (active). Besides, the AC50 in assay [8] was 14 µM (active). The outcome in assay [3] is “inactive”; in the assay with MYC, MYC (gene 4609), “inactive”.
On to `CC(=O)CC(C)(C)O`, for which the call in assay [9], in assay [1], in assay [2], in [3], in assay [4] and in [5] was inactive. The molecule was called inactive in [6], in assay [7] and in assay [8]. In addition, the AC50 with MYC, MYC (gene 4609) was 0.118 µM (active).
As for `CC(=O)NC1(c2cccc(F)c2)CCN(CC[C@@]2(c3ccc(Cl)c(Cl)c3)CN(c3ccccc3)C(=O)CO2)CC1`, the outcome in [9] is “inactive”; in assay [1] it was “inactive”; in assay [3], “inactive”; in [5] it was “inactive”; with MYC, MYC (gene 4609), “inactive”; in assay [7], “inactive”. Also, the result in assay [8] was inactive. For the same molecule, the figures for the AC50 in assay [4] and in assay [6] were 23.1 µM (active) and 71 µM (active), respectively.
Take `c1ccc2c(c1)ccc1ccccc12`: the molecule was classed as inactive in assay [9], in assay [1], in [3], in assay [4], in [5] and in [6]. The outcome with MYC, MYC (gene 4609) was “inactive”; in [7], “inactive”; in [8], “inactive”.
